Laboratory results: the supplement of paper PMC11732987, “Enantioselective OTUD7B fragment discovery through chemoproteomics screening and high-throughput optimisation” (Communications Chemistry, 2025)

Experiments:
Test in all cases: log2 ratio of Biotin-Ahx-Ub-VS probe labelling (fragment/DMSO); higher = less target engagement (more negative = stronger competition), active = hit call of the paper (q ≤ 0.05, log2 ratio ≤ -1)
Conditions in all cases: compound concentration: 200 uM; treatment time: 3 h
[1] = target: T1, ALG13 (UniProt Q9NP73)
T1 sequence (whole entry): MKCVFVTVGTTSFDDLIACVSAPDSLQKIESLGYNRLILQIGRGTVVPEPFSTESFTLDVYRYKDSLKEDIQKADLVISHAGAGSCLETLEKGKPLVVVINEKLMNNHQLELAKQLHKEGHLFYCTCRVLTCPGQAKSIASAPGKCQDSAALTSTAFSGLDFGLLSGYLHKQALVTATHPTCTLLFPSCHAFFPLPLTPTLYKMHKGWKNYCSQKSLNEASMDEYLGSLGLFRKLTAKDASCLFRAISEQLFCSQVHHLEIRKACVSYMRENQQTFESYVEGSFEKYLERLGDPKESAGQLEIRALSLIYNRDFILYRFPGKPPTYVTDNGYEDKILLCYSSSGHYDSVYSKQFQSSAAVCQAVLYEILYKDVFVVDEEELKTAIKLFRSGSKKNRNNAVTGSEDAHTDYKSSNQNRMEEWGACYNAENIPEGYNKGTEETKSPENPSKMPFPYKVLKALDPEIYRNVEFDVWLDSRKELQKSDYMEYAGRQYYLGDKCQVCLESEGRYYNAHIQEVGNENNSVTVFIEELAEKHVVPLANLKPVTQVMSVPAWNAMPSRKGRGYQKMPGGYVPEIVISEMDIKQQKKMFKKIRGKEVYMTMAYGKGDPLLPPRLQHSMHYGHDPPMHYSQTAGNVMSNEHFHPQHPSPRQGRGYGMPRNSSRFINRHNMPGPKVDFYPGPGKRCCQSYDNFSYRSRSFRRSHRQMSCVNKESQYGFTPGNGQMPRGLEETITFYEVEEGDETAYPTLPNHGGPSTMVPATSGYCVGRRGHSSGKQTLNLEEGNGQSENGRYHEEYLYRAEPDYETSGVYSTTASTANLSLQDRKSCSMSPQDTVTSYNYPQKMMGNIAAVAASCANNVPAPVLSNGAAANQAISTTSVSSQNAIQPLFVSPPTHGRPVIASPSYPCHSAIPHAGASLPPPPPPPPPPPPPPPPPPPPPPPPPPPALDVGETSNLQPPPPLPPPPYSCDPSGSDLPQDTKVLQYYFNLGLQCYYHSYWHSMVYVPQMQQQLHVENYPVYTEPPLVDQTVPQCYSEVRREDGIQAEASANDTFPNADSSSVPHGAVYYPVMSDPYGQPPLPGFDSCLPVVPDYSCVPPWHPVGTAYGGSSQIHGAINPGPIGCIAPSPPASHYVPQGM
In short: (§1)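 Values give the average log2 ratio of fragment to vehicle, assessed by unpaired t-test on global-median-normalised Spectronaut label-free quantities. Proteins needed ≥2 unique peptides. HEK293T lysate (495 µg per sample) was treated in triplicate with fragment at 200 µM or vehicle for 3 h and then with Biotin-Ahx-Ub-VS at 0.5 µM final for 1 h. Labelled DUBs were NeutrAvidin-enriched, digested and run by diaPASEF LC-MS/MS.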

[2] = target: ATXN3 (UniProt P54252)
In short: as §1

[3] = target: T2, BAP1 (UniProt Q92560)
T2 sequence (whole entry): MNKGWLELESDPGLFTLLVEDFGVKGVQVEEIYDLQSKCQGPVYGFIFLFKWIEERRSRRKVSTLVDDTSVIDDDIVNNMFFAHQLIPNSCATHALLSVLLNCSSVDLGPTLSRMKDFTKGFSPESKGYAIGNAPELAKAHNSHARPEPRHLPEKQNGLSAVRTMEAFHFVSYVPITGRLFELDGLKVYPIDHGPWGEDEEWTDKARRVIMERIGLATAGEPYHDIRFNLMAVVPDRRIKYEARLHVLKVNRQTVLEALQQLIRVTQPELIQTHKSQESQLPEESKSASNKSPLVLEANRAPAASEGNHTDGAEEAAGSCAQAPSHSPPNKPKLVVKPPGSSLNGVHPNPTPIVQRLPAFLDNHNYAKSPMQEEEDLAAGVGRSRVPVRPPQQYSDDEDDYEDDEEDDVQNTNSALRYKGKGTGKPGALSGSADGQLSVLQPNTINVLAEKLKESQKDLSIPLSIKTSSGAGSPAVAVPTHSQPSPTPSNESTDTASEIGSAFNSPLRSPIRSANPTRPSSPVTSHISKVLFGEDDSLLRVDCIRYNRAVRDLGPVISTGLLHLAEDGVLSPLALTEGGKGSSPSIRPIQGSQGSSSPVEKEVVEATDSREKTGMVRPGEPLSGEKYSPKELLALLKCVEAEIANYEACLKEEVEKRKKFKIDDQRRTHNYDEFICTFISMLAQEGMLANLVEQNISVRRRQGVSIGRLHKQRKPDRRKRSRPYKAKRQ
In short: as §1

[4] = target: EIF3F (UniProt O00303)
In short: as §1

[5] = target: EIF3H (UniProt O15372)
In short: as §1

[6] = target: T3, FAM105A (UniProt Q9NUU6)
T3 sequence (whole entry): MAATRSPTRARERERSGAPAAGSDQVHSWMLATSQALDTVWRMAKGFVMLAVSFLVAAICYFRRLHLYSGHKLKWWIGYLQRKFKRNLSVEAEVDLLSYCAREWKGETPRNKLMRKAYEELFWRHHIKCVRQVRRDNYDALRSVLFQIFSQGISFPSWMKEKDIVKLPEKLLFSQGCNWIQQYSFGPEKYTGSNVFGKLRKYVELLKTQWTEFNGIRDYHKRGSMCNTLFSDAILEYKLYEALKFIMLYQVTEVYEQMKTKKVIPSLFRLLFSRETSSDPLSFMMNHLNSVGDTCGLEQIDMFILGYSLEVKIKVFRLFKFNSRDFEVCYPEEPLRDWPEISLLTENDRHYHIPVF
In short: as §1

[7] = target: OTUB1 (UniProt Q96FW1)
In short: as §1

[8] = target: T4, OTUD4 (UniProt Q01804)
T4 sequence (whole entry): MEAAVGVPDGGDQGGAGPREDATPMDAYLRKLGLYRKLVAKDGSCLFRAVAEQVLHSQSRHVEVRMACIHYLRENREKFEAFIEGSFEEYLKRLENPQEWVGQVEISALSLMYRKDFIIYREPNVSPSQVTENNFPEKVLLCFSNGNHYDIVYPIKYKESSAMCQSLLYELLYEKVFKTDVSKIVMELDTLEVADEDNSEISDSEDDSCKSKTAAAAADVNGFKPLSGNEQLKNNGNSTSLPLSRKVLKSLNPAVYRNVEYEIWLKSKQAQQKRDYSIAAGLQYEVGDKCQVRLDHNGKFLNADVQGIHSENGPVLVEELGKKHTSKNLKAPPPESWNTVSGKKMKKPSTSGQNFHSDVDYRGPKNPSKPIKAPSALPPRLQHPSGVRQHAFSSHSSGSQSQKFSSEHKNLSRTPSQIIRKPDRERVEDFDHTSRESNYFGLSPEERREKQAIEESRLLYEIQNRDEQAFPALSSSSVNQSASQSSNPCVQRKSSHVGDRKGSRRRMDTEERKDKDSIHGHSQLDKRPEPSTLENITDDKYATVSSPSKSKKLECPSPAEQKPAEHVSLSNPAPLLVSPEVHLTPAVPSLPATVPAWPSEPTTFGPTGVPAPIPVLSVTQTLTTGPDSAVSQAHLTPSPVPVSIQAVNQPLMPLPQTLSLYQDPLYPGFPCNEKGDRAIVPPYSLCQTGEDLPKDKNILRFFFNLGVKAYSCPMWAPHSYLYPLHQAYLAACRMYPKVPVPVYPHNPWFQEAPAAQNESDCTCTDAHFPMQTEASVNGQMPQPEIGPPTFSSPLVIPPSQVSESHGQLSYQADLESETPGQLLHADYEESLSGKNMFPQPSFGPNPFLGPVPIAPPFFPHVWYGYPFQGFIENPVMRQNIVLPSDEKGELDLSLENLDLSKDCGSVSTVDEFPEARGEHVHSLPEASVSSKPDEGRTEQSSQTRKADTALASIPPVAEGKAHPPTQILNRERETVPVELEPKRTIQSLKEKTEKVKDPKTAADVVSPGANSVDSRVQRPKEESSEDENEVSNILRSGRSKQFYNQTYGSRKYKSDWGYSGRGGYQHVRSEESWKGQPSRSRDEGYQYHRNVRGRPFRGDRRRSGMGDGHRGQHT
In short: as §1

[9] = target: T5, OTUD5 (UniProt Q96G74)
T5 sequence (whole entry): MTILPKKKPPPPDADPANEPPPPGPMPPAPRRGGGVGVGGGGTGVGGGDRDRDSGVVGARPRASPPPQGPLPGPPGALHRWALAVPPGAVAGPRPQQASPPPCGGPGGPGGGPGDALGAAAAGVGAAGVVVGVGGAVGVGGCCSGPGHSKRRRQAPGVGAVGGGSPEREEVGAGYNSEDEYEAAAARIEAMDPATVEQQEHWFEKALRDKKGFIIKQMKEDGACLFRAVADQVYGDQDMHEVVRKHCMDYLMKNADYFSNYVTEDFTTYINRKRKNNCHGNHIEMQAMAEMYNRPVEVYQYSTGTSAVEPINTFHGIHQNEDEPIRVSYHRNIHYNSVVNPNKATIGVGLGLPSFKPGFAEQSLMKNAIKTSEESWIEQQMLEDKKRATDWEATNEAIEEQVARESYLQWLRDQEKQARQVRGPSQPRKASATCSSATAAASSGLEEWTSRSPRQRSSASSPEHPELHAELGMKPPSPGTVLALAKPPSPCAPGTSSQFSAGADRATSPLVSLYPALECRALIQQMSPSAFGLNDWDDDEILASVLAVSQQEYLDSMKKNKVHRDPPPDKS
In short: as §1

Measured: log2 ratio of Biotin-Ahx-Ub-VS probe labelling

Chain of ATXN3 (P54252 whole entry): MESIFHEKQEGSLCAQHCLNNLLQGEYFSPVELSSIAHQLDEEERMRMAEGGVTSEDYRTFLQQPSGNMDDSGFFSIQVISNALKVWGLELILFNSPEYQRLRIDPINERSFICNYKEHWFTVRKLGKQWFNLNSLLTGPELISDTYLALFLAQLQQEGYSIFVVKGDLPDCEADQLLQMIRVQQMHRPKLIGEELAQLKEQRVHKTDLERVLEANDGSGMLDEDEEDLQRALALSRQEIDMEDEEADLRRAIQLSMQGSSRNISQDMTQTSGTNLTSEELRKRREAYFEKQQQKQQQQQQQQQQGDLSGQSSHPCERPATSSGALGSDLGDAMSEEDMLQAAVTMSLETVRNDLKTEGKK
Chain of EIF3F (O00303 whole entry): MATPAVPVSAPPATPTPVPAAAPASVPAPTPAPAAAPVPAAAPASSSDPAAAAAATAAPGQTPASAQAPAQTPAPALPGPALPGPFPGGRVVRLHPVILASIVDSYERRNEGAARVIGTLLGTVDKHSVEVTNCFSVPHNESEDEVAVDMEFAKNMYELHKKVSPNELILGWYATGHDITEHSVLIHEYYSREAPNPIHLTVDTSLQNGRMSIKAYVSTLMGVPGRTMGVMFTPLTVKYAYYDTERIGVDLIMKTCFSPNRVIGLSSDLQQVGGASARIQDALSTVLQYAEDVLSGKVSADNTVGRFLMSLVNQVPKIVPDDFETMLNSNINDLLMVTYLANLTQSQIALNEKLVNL
Chain of OTUB1 (Q96FW1 whole entry): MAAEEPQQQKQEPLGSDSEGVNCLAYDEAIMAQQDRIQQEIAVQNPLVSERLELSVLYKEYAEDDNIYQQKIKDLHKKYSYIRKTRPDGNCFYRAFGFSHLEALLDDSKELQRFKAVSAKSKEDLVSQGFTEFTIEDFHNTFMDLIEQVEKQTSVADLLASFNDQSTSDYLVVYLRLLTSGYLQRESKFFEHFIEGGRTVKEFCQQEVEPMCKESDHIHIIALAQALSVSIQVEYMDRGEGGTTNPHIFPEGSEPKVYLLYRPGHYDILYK
Chain of EIF3H (O15372 whole entry): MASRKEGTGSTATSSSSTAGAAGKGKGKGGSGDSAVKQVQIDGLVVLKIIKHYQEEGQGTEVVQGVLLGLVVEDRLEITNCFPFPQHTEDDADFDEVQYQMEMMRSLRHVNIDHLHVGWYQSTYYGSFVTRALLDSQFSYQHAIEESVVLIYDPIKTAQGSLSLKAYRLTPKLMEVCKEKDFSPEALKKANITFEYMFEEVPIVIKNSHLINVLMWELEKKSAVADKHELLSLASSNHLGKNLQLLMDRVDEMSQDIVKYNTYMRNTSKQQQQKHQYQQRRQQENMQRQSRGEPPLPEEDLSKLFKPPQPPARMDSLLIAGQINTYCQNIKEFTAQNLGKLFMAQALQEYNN

NC(=O)C1CCCCN1C(=O)CCl (centres undefined)
inactive: [1] 0.0736 | [2] -0.889 | [3] -0.748 | [4] 0.103 | [5] 0.0122 | [6] -0.18 | [7] -0.182 | [8] -0.464 | [9] -0.638
